Measurements as given in PubChem BioAssay AID1159580 (chemical genetic matrix, 2015).
Among all 5,500 compounds or so, about 2,000 (36%) were called active. About 18% were inconclusive and are not listed. Cut-off read from the data, not from the text of the source: active = normalized growth mostly below about 0.91 (no sharp cut-off); inconclusive = no clear call, values can overlap the other calls; inactive = mostly above about 0.92. This is one part of the list.

Experiment: chemical genetic growth profiling, strain panel (AID 1159580);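 note: tested at 20 µM; growth read once vehicle control cultures reached saturation at 30 °C; 1 = growth at the plate median or of vehicle wells; lower values mean less growth of the strain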
Conditions: growth OD

Measured: normalized growth

CCOC(=O)c1c(C)cc(O)c(C=O)c1O
inactive: S. cerevisiae deletion strains, locus YOL012C, strain htz1 0.305
active: S. cerevisiae deletion strains, locus YJR075W, strain HOC1, hits give low values 0.272 | S. cerevisiae deletion strains, locus YKL009W, strain mrt4, hits give low values 0.446 | S. cerevisiae deletion strains, locus YKL068W, hits give low values 0.799 | S. cerevisiae deletion strains, locus YKL085W, strain MDH1 (second series), hits give low values 0.528 | S. cerevisiae deletion strains, locus YKL085W, strain MDH1, hits give low values 0.528 | S. cerevisiae deletion strains, locus YKL160W, strain elf1, hits give low values 0.655 | S. cerevisiae deletion strains, locus YKL190W, strain CNB1, hits give low values 0.108 | S. cerevisiae deletion strains, locus YKR001C, strain vps1, hits give low values 0.103 | S. cerevisiae deletion strains, locus YKR026C, strain gcn3, hits give low values 0.823 | S. cerevisiae deletion strains, locus YKR091W, strain srl3, hits give low values 0.851 | S. cerevisiae deletion strains, locus YLL001W, strain dnm1, hits give low values 0.568 | S. cerevisiae deletion strains, locus YLL026W, hits give low values 0.706 | S. cerevisiae deletion strains, locus YLL041C, strain sdh2, hits give low values 0.823 | S. cerevisiae deletion strains, locus YLR027C, strain aat2, hits give low values 0.593 | S. cerevisiae deletion strains, locus YLR039C, strain RIC1, hits give low values 0.0958 | S. cerevisiae deletion strains, locus YLR058C, strain SHM2, hits give low values 0.202 | S. cerevisiae deletion strains, locus YLR102C, strain apc9, hits give low values 0.221 | S. cerevisiae deletion strains, locus YLR113W, strain HOG1, hits give low values 0.157 | S. cerevisiae deletion strains, locus YLR221C, strain rsa3, hits give low values 0.499 | S. cerevisiae deletion strains, locus YLR258W, strain gsy2, hits give low values 0.681 | S. cerevisiae deletion strains, locus YLR262C, strain YPT6 (second series), hits give low values 0.153 | S. cerevisiae deletion strains, locus YLR262C, strain YPT6, hits give low values 0.113 | S. cerevisiae deletion strains, locus YLR268W, strain sec22, hits give low values 0.091 | S. cerevisiae deletion strains, locus YLR320W, strain mms22, hits give low values 0.292 | S. cerevisiae deletion strains, locus YLR330W, strain CHS5, hits give low values 0.176 | S. cerevisiae deletion strains, locus YLR342W, strain FKS1 (second series), hits give low values 0.159 | S. cerevisiae deletion strains, locus YLR342W, strain FKS1, hits give low values 0.586 | S. cerevisiae deletion strains, locus YLR357W, strain rsc2, hits give low values 0.772 | S. cerevisiae deletion strains, locus YLR370C, strain arc18, hits give low values 0.656 | S. cerevisiae deletion strains, locus YLR371W, strain rom2, hits give low values 0.158 | S. cerevisiae deletion strains, locus YLR384C, strain iki3, hits give low values 0.718 | S. cerevisiae deletion strains, locus YLR418C, strain cdc73, hits give low values 0.13 | S. cerevisiae deletion strains, locus YML016C, strain PPZ1, hits give low values 0.344 | S. cerevisiae deletion strains, locus YML032C, strain rad52, hits give low values 0.137 | S. cerevisiae deletion strains, locus YML120C, strain ndi1, hits give low values 0.652 | S. cerevisiae deletion strains, locus YML124C, strain tub3, hits give low values 0.262 | S. cerevisiae deletion strains, locus YMR058W, strain fet3, hits give low values 0.0978 | S. cerevisiae deletion strains, locus YMR078C, strain ctf18, hits give low values 0.112 | S. cerevisiae deletion strains, locus YMR125W, strain sto1, hits give low values 0.673 | S. cerevisiae deletion strains, locus YMR129W, hits give low values 0.722 | S. cerevisiae deletion strains, locus YMR205C, strain PFK2, hits give low values 0.47 | S. cerevisiae deletion strains, locus YMR223W, strain ubp8, hits give low values 0.2 | S. cerevisiae deletion strains, locus YMR231W, strain pep5, hits give low values 0.311 | S. cerevisiae deletion strains, locus YMR263W, strain SAP30, hits give low values 0.353 | S. cerevisiae deletion strains, locus YMR307W, strain GAS1, hits give low values 0.133 | S. cerevisiae deletion strains, locus YNL067W, strain RPL9B, hits give low values 0.201 | S. cerevisiae deletion strains, locus YNL071W, strain lat1, hits give low values 0.248 | S. cerevisiae deletion strains, locus YNL128W, strain TEP1, hits give low values 0.237 | S. cerevisiae deletion strains, locus YNL153C, strain GIM3, hits give low values 0.205 | S. cerevisiae deletion strains, locus YNL183C, strain NPR1, hits give low values 0.0359 | S. cerevisiae deletion strains, locus YNL209W, strain ssb2, hits give low values 0.392 | S. cerevisiae deletion strains, locus YNL233W, strain BNI4, hits give low values 0.153 | S. cerevisiae deletion strains, locus YNL248C, strain rpa49, hits give low values 0.635 | S. cerevisiae deletion strains, locus YNL250W, strain rad50, hits give low values 0.514 | S. cerevisiae deletion strains, locus YNL271C, strain bni1, hits give low values 0.347 | S. cerevisiae deletion strains, locus YNL298W, strain CLA4, hits give low values 0.382 | S. cerevisiae deletion strains, locus YNL307C, strain MCK1, hits give low values 0.0757 | S. cerevisiae deletion strains, locus YNL322C, strain KRE1 (second series), hits give low values 0.797 | S. cerevisiae deletion strains, locus YNL322C, strain KRE1, hits give low values 0.207 | S. cerevisiae deletion strains, locus YNR049C, strain mso1, hits give low values 0.796 | S. cerevisiae deletion strains, locus YNR052C, strain pop2, hits give low values 0.155 | S. cerevisiae deletion strains, locus YOL006C, strain TOP1, hits give low values 0.137 | S. cerevisiae deletion strains, locus YOL147C, strain pex11, hits give low values 0.0808 | S. cerevisiae deletion strains, locus YOR001W, strain rrp6, hits give low values 0.604 | S. cerevisiae deletion strains, locus YOR061W, strain CKA2, hits give low values 0.486 | S. cerevisiae deletion strains, locus YOR069W, strain VPS5, hits give low values 0.255 | S. cerevisiae deletion strains, locus YOR070C, strain gyp1, hits give low values 0.535 | S. cerevisiae deletion strains, locus YOR080W, strain dia2, hits give low values 0.642 | S. cerevisiae deletion strains, locus YOR083W, strain WHI5, hits give low values 0.674 | S. cerevisiae deletion strains, locus YOR106W, strain vam3, hits give low values 0.358 | S. cerevisiae deletion strains, locus YOR136W, strain idh2, hits give low values 0.267 | S. cerevisiae deletion strains, locus YOR144C, strain elg1, hits give low values 0.136 | S. cerevisiae deletion strains, locus YOR184W, strain ser1, hits give low values 0.0931 | S. cerevisiae deletion strains, locus YOR231W, strain MKK1, hits give low values 0.142 | S. cerevisiae deletion strains, locus YOR265W, strain rbl2, hits give low values 0.697 | S. cerevisiae deletion strains, locus YOR270C, strain vph1, hits give low values 0.263 | S. cerevisiae deletion strains, locus YOR290C, strain snf2, hits give low values 0.558 | S. cerevisiae deletion strains, locus YOR316C, strain cot1, hits give low values 0.213 | S. cerevisiae deletion strains, locus YPL051W, strain arl3, hits give low values 0.225 | S. cerevisiae deletion strains, locus YPL055C, strain LGE1, hits give low values 0.171 | S. cerevisiae deletion strains, locus YPL078C, strain atp4, hits give low values 0.558 | S. cerevisiae deletion strains, locus YPL106C, strain sse1, hits give low values 0.708 | S. cerevisiae deletion strains, locus YPL240C, strain hsp82, hits give low values 0.75 | S. cerevisiae deletion strains, locus YPL241C, strain CIN2, hits give low values 0.224 | S. cerevisiae deletion strains, locus YPL256C, strain CLN2, hits give low values 0.15 | S. cerevisiae deletion strains, locus YPR119W, strain clb2, hits give low values 0.164 | S. cerevisiae deletion strains, locus YPR141C, strain kar3, hits give low values 0.704 | S. cerevisiae deletion strains, locus YPR163C, strain tif3, hits give low values 0.0943 | S. cerevisiae deletion strains, locus YPR167C, strain met16, hits give low values 0.252 | S. cerevisiae deletion strains, strain wtn01, hits give low values 0.166 | S. cerevisiae strains, strain wild type, hits give low values 0.162
